High-throughput results (PubChem)
Cruzain Triton – qHTS Assay for Promiscuous and Specific Inhibitors of Cruzain (with detergent); purified cruzain, Z-FR-AMC fluorescence, 0.01% Triton; Potency, µM, without a hit: max response, negative = inhibition, most hits filed as inhibitors; actives 0.43% (n = 200,000); Cruzipain (Trypanosoma cruzi), P25779;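 also: plate controls were neutral wells for no effect and buffer without enzyme for full effect; nearly all actives have a fitted effect of over 40% in size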
Target sequence (P25779 123-467 limits assumed): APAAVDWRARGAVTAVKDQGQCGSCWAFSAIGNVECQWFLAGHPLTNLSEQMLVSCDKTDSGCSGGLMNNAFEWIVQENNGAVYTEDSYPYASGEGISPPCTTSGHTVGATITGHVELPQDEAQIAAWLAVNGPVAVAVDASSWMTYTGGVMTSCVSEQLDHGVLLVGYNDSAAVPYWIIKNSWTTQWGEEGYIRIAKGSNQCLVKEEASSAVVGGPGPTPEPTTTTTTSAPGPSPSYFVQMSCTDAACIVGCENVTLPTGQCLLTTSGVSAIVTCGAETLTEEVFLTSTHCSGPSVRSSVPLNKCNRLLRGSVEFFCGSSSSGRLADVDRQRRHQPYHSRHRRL
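15 min RT preincubation of 1.5 nM cruzain with compound, then 2 uM Z-FR-AMC added; kinetic AMC fluorescence, 60 s delta. Triton X-100 0.01%, pH 5.5.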
Cruzain noTriton – qHTS Assay for Promiscuous and Specific Inhibitors of Cruzain (without detergent); purified cruzain, Z-FR-AMC fluorescence, no detergent; AID 1476, 2009; Potency, µM, for inactives: max response, negative = inhibition, most hits filed as inhibitors; Cruzipain (Trypanosoma cruzi), P25779; actives 2.3% (n = 200,000);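 also: plate controls were enzyme without inhibitor for no effect and buffer without enzyme for full effect; nearly all actives have a fitted effect of over 40% in size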
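Detergent-free condition (0.00005% Triton X-100) in acetate buffer pH 5.5 with DTT. 1.5 nM enzyme and compound were pre-mixed 15 min, then 2 uM Z-FR-AMC substrate added; reaction progress from fluorescence change between first and third reads (60 s).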
Numbers without * were called inactive; ? = inconclusive. Most compounds without a hit are left out; they make up all but 2.5% or so of the library. Calls follow the shape of the dose curve; as a rule, active = well fitted curve in the direction sought with a large enough effect; inconclusive = small, poorly fitted or top-dose-only effect, or another doubt; inactive = no such curve, though single readings can be large; an effect the other way counts as inactive or inconclusive. Potency is read from the fitted curve at half-maximal effect.

SMILES | Cruzain Triton | Cruzain noTriton
CCC(=O)N[C@@H]1Cc2ccccc2[C@@H](c2ccccc2)C1 | -5% | ?
CC(C)NC(=O)[C@@H]1C[C@H]1[C@@H](NC(=O)OCc1ccccc1)c1ccccc1 | 1% | -4%
O=C(Nc1cccc(F)c1)C1CCN(S(=O)(=O)c2ccc3[nH]c4c(c3c2)CCCCC4)CC1 | 1% | 16µM*
COC(=O)c1c(NC(=O)CS(=O)(=O)c2ccc(C)cc2)sc2c1CCCCC2 | -8% | 2.5µM*
CCc1ccccc1NC(=O)CSc1nnc([C@@H](N)Cc2ccccc2)o1 | 10µM* | 10µM*
Cn1c(SCC(=O)Nc2ccccc2)nc(O)cc1=O | -4% | -11%
CNC(=S)N/N=C/c1cn(CCOc2ccccc2OC)c2ccccc12 | -23% | 32µM*
COc1ccc2c(c1)-c1nc(NC(=O)c3ccc(C)cc3)sc1CC2 | -4% | ?
CCOC(=O)c1c(C)c(-c2ccccc2)n(CC(=O)Nc2cccc(F)c2)c1C | -5% | -2%
COC(=O)NNC(=O)CCCOc1ccc(Cl)cc1Cl | 1% | 4%
CC(C)c1nnc(N2C(=O)c3oc4ccccc4c(=O)c3C2c2ccccc2F)s1 (configuration not stated) | -1% | -1%
COc1ccc(CN(C(=O)c2ccc(OCC(C)C)cc2)C2CCS(=O)(=O)C2)cc1 (configuration not stated) | -5% | ?
Cc1cccc(NC(=O)CSc2nc(-c3ccccc3)cn2-c2ccccc2)c1C | -1% | ?
Cc1ccc2nc(-c3ccc(SCC(=O)Nc4ccc5c(c4)OCCO5)nc3)[nH]c2c1 | -6% | -8%
O=C(Nc1ccccc1N1CCCCC1)c1ccc(-c2cccc(Cl)c2)o1 | -2% | -3%
COc1ccc(NC(=O)c2c(N)c(C(=O)c3ccc(C)cc3)n3ccccc23)cc1OC | -5% | ?
O=C(Nc1c(Cl)cccc1Cl)c1ccc(-c2ccccc2)cc1 | 1% | -9%
COc1ccccc1CCNC(=O)c1ccc2c(c1)c(C)c(C)n2C | -3% | ?
ClC1=C(Cl)C2(Cl)C3C4CC(C5OC45)C3C1(Cl)C2(Cl)Cl (configuration not stated) | -2% | 1.6µM*
COc1cccc(-c2nn(-c3ccccc3)cc2C(=O)n2nnc3ccccc32)c1 | -14% | 32µM*
COc1ccc(/C=C/c2nnc(NC(=O)CSc3ccc(Cl)cc3)s2)cc1 | -1% | 10µM*
c1cc2c(cc1Nc1nc(-c3ccc4c(c3)OCO4)cs1)OCCO2 | 0% | 10µM*
CCOC(=O)C1CCN(C(=O)c2ccc(OC)cc2OC)CC1 | 2% | -28%
Cc1cccc2c1N(C(=O)c1ccco1)C(C)(C)c1ssc(=S)c1-2 | 5% | -12%
Cc1ccc(-c2nc(C)c(CCNC(=O)C(=O)Nc3ccc(C)c(Cl)c3)s2)cc1 | 1% | 4%
SMILES | Cruzain Triton | Cruzain noTriton
COc1ccc(C(=O)Nc2cccc(-c3nc4cccnc4s3)c2C)c(OC)c1 | 2% | 15%
Cc1nn(-c2nnc(NCc3ccccc3)nn2)c(C)c1Br | 13µM* | ?
Cc1ccc(-c2csc(NC(=O)c3cccc(S(=O)(=O)N4CCN(C)CC4)c3)n2)cc1 | -13% | -4%
Cc1cc(C(=O)O)c2c(=O)n(C)c(=O)n(C)c2n1 | -1% | 6%
CN1/C(=C\C(=O)COC(=O)CN2C(=O)C3CC=CCC3C2=O)C(C)(C)c2ccccc21 (configuration not stated) | -8% | 9%
CN1CCN(S(=O)(=O)c2cccc(C(=O)Nc3nc(-c4ccccc4)cs3)c2)CC1 | -11% | -6%
CCOCCCNC(=O)C(=O)Nc1c2c(nn1-c1ccc(OC)cc1)CSC2 | -2% | ?
CCOc1ccccc1NC(=O)C1CCN(S(=O)(=O)c2ccc3[nH]c(=O)ccc3c2)CC1 | -3% | 10%
Cc1ccc(CNC(=O)CC2Oc3ccccc3NC2=O)cc1 (configuration not stated) | -2% | -1%
CCOC(=O)c1c(NC(=S)Nc2cc([N+](=O)[O-])ccc2OC)sc2c1CCCCC2 | -6% | 13µM*
O=C(NCc1ccc(Cl)cc1)c1ccc2c(c1)NC(=O)C(CS(=O)(=O)Cc1ccccc1Cl)N2 (configuration not stated) | -3% | 25µM*
O=C(Nc1cccc(-c2cn3ccccc3n2)c1)c1cc2ccccc2oc1=O | 3.5µM* | ?
CCc1ccc(N2CC(C)Cn3c2nc2c3c(=O)n(CC(=O)O)c(=O)n2C)cc1 (configuration not stated) | -3% | 15%
Cc1ccc(S(=O)(=O)CC(=O)Nc2nc3c(C)cc(C)cc3s2)cc1 | -7% | 13µM*
Cc1csc2nc(COC(=O)c3ccccc3NC(=O)c3ccc(C(C)(C)C)cc3)cc(=O)n12 | 0% | -4%
CCCc1nnc(NC(=O)Nc2ccccc2Cl)s1 | -2% | -12%
CC(=O)[C@H]1CC[C@@H]2[C@]1(C)CC=C1[C@@]23C=C[C@]2(C[C@H](O)CC[C@@]12C)[C@H](C(=O)O)[C@@H]3C(=O)O | -3% | -3%
N#Cc1c(NC(=O)CCn2cnc3ccccc3c2=O)oc(-c2ccccc2)c1-c1ccccc1 | 5% | 32µM*
COCC(=O)O | 5% | 0%
COc1ccc2c3c1O[C@H]1C[C@H](O)C=C[C@@]31CCN(C)C2 | -1% | 2%
